Molecules are shown by their SMILES. Measured potencies and affinities stand elsewhere.

The source of these data is ChEMBL document CHEMBL4513146, “CO-ADD screening of Karazin Kharkiv National University (Ukraine) compounds”.

In one assay the test system is Klebsiella pneumoniae. Particulars: Concentration 32 ug.mL-1;; ASSAY_TEST Inhibition of Bacterial Growth; detection method Absorption (OD600); MEDIA CAMHB; plate type 384well; NBS; CORNING #3640; time 18 hr.
A further assay relates to Candida albicans. Particulars: Concentration 32 ug.mL-1; ASSAY_TEST Inhibition of Fungal Growth; detection method Absorption (OD530).
The test system of the next assay is Cryptococcus neoformans. Particulars: Concentration 32 ug.mL-1; ASSAY_TEST Inhibition of Fungal Growth; detection method Resazurin; Absorption (OD600-OD570); plate type 384well; NBS; CORNING #3640. A general note: The colour change of resazurin is a common sign of viable cells or microbes.

The term Inhibition denotes the drop in the measured response relative to a control, in per cent. Take `COc1cccc(-n2ccn3c(SCC(=O)Nc4cccc(F)c4)nnc3c2=O)c1`: the Inhibition in the assay on Klebsiella pneumoniae is recorded as 0.65%; in the assay with Candida albicans, 10.45%; in the assay on Cryptococcus neoformans, -5.71%.
Regarding `Cc1nnc2c(SCC(=O)N3CCN(c4ccc(F)cc4)CC3)nc3ccccc3n12`, the Inhibition in the assay with Klebsiella pneumoniae is reported as 12.85%; in the assay with Candida albicans it was 2.24%; with Cryptococcus neoformans it was -2.43%.
The corresponding values for `Cc1ccc(C)c(Cn2nc3n(CCC(C)C)c(=O)c4sccc4n3c2=O)c1` are 11.36%, 0.71% and -24.6%.
The corresponding values for `CSc1ccc(CNC(=O)Cn2nc3c(N4CCOCC4)nccn3c2=O)cc1` are 9.81%, 3.79% and -7.62%.
The matching figures for `Cc1cc2nn(CC(=O)NCc3ccccc3)c(=O)n2c(-c2ccc(C(F)(F)F)cc2)n1`: -2.81%, 22.82% and -6.62%.
On to `CCCCn1c(=O)c2sccc2n2c(=O)n(CC(=O)NC(C)CC)nc12` (centres undefined), for which the Inhibition in the assay with Klebsiella pneumoniae was -2.58%; in the assay on Candida albicans, 3.27%; in the assay with Cryptococcus neoformans it was -15.7%.
The matching figures for `COc1ccc(CNC(=O)Cn2nc3c(Sc4ccc(C)cc4C)nccn3c2=O)cc1`: 6.84%, -0.37% and -7.66%.
The matching figures for `COc1cccc(CN(c2cc(C)cc(C)c2)S(=O)(=O)c2cccn3c(C)nnc23)c1`: -4.31%, 1.08% and -6.64%.
Turning to `CCc1ccc(N(Cc2cccc(C)c2)S(=O)(=O)c2cccn3c(C)nnc23)cc1`, the Inhibition is 2.32% in the assay on Klebsiella pneumoniae, 4.84% with Candida albicans and -3.55% in the assay with Cryptococcus neoformans.
The matching figures for `O=c1n(Cc2cccc(C(F)(F)F)c2)nc2ccc(S(=O)(=O)N3CCCC3)cn12`: 10.57%, 0.2% and -10.53%.
The matching figures for `O=C(Cn1nc2c(N3CCOCC3)nccn2c1=O)Nc1ccc(Cl)cc1F`: 19.61%, 2.13% and -2.72%.
The corresponding values for `CCOC(=O)c1cccc(NC(=O)Cn2nc3c4cc(-c5ccc(C)c(C)c5)nn4ccn3c2=O)c1` are -4.81%, 21.87% and -17.02%.
Regarding `CCOc1ccccc1NC(=O)Cn1nc2c(Sc3cccc(C)c3)nccn2c1=O`, the Inhibition in the assay with Klebsiella pneumoniae was 9.01%; with Candida albicans, 0.35%; with Cryptococcus neoformans, -13.32%.
Regarding `COc1cccc(Oc2nccn3c(=O)n(CC(=O)Nc4ccc(C)cc4Cl)nc23)c1`, the Inhibition in the assay with Klebsiella pneumoniae is recorded as 11.4%; in the assay on Candida albicans, 4.48%; with Cryptococcus neoformans it was -10.48%.
As to `CCc1ccc(Cn2c(=O)c3sccc3n3c(SCc4cccc(C(F)(F)F)c4)nnc23)cc1`, the Inhibition in the assay on Klebsiella pneumoniae is recorded as 8.34%; in the assay on Candida albicans, 1.88%; in the assay on Cryptococcus neoformans it was -21.14%.
The corresponding values for `Cc1ccccc1CSc1nnc2c(=O)n(-c3ccc(F)c(F)c3)ccn12` are 9.65%, 4.14% and -9.1%.
The corresponding values for `Cc1nnc2ccc(S(=O)(=O)N(Cc3ccccc3Cl)c3cccc(F)c3)cn12` are 7.69%, 4.75% and -10.07%.
The matching figures for `O=S(=O)(c1ccc2nncn2c1)N(Cc1cc(F)cc(F)c1)c1ccccc1`: -3.49%, -0.85% and -9.11%.
For `Cc1ccc(CNC(=O)Cn2nc3c(SC4CCCCC4)nccn3c2=O)cc1`, the Inhibition is given as 14.28% in the assay with Klebsiella pneumoniae, -1.05% in the assay on Candida albicans and -11.99% with Cryptococcus neoformans.
The corresponding values for `O=C(Cn1nc2c(N3CCOCC3)nccn2c1=O)Nc1ccc(Br)cc1F` are 9.99%, 1.73% and -5.04%.
For `Cc1ccc(F)cc1NC(=O)CSc1nc2ccccc2n2c(C(C)C)nnc12`, the Inhibition was 9.62% with Klebsiella pneumoniae, 0.82% in the assay with Candida albicans and -18.14% with Cryptococcus neoformans.
On to `Cc1cc2nn(CC(=O)N3CCOCC3)c(=O)n2c(Nc2ccc(C)c(F)c2)n1`, for which the Inhibition in the assay on Klebsiella pneumoniae was 15.3%; in the assay on Candida albicans it was 1.38%; in the assay on Cryptococcus neoformans, -5.57%.
The corresponding values for `Cc1ccc(Sc2nccn3c(=O)n(CC(=O)Nc4ccccc4Br)nc23)c(C)c1` are 1.33%, 1.01% and -20.06%.
The matching figures for `Cc1cc(NC(=O)Cn2c(=O)c3nnc(C(C)C)n3c3ccccc32)ccc1Br`: 7.01%, 3.1% and -11.52%.
The corresponding values for `COC(=O)c1ccccc1NC(=O)Cn1nc2c(Oc3ccccc3)nccn2c1=O` are 8.23%, 7% and -9.79%.
Take `Cc1cccc(CN(c2cccc(F)c2)S(=O)(=O)c2ccc3nncn3c2)c1`: the Inhibition is recorded as 14.36% in the assay on Klebsiella pneumoniae, 3.33% in the assay on Candida albicans and -4.78% in the assay with Cryptococcus neoformans.
The corresponding values for `Cc1ccc(NC(=O)Cn2nc3c(SC4CCCCC4)nccn3c2=O)cc1F` are 13.26%, -0.51% and -26.18%.
The corresponding values for `CCCN(C)c1nccn2c(=O)n(CC(=O)Nc3cccc(Cl)c3F)nc12` are 7.25%, 0.78% and -6.38%.
